# Assays:
# Settings in all cases: concentration: 1 μM,replicates: in singlicate; n = 1
# [1] = tested on: T1, DCAMKL2
# T1 construct: gene DCLK2
# [2] = tested on: T2, DCAMKL3
# T2 construct: gene DCLK3
# [3] = tested on: DDR1
# [4] = tested on: DDR2
# [5] = tested on: T3, DLK
# T3 construct: gene MAP3K12
# [6] = tested on: T4, DMPK2
# T4 construct: gene CDC42BPG
# [7] = tested on: DMPK
# [8] = tested on: T5, DRAK1
# T5 construct: gene STK17A
# [9] = tested on: T6, DRAK2
# T6 construct: gene STK17B
# [10] = tested on: DYRK1A
# [11] = tested on: DYRK1B
# [12] = tested on: DYRK2
# [13] = tested on: EGFR
# [14] = tested on: EIF2AK1
# [15] = tested on: EPHA1
# [16] = tested on: EPHA2
# [17] = tested on: EPHA3
# [18] = tested on: EPHA4
# [19] = tested on: EPHA5
# [20] = tested on: EPHA6
# 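Note: KINOMEscan kinase panel screen.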
compound,measurement,setting,value
CN1CCN(CCCNc2nccc(-c3c(-c4ccc(F)cc4)nn4cc(C(N)=O)ccc34)n2)CC1 [GW622475],%Inh,[1],0%
same,%Inh,[2],7%
same,%Inh,[3],100%
same,%Inh,[4],82%
same,%Inh,[5],0%
same,%Inh,[6],44%
same,%Inh,[7],0%
same,%Inh,[8],0%
same,%Inh,[9],17%
same,%Inh,[10],20%
same,%Inh,[11],100%
same,%Inh,[12],19%
same,%Inh,[13],38%
same,%Inh,[14],8%
same,%Inh,[15],51%
same,%Inh,[16],28%
same,%Inh,[17],31%
same,%Inh,[18],0%
same,%Inh,[19],0%
same,%Inh,[20],21%
Cn1ccc2ncnc(Oc3ccc(NC(=O)Nc4cccc(C(F)(F)F)c4)c(F)c3)c21,%Inh,[1],18%
same,%Inh,[2],17%
same,%Inh,[3],96.9%
same,%Inh,[4],100%
same,%Inh,[5],0%
same,%Inh,[6],4%
same,%Inh,[7],0%
same,%Inh,[8],0%
same,%Inh,[9],24%
same,%Inh,[10],0%
same,%Inh,[11],0%
same,%Inh,[12],0%
same,%Inh,[13],12%
same,%Inh,[14],0%
same,%Inh,[15],51%
same,%Inh,[16],94.6%
same,%Inh,[17],58%
same,%Inh,[18],85%
same,%Inh,[19],85%
same,%Inh,[20],97.7%
Cc1cccc(-c2nc(Nc3ccncc3)c3sccc3n2)n1 [GW869641],%Inh,[1],21%
same,%Inh,[2],18%
same,%Inh,[3],55%
same,%Inh,[4],66%
same,%Inh,[5],0%
same,%Inh,[6],98.5%
same,%Inh,[7],18%
same,%Inh,[8],2%
same,%Inh,[9],13%
same,%Inh,[10],20%
same,%Inh,[11],9%
same,%Inh,[12],35%
same,%Inh,[13],16%
same,%Inh,[14],17%
same,%Inh,[15],0%
same,%Inh,[16],0%
same,%Inh,[17],26%
same,%Inh,[18],8%
same,%Inh,[19],23%
same,%Inh,[20],16%
Cn1ccc2ncnc(Oc3ccc(NC(=O)Nc4ccnc(C(F)(F)F)c4)c(Cl)c3)c21,%Inh,[1],0%
same,%Inh,[2],0%
same,%Inh,[3],100%
same,%Inh,[4],99.6%
same,%Inh,[5],0%
same,%Inh,[6],0%
same,%Inh,[7],0%
same,%Inh,[8],0%
same,%Inh,[9],3%
same,%Inh,[10],13%
same,%Inh,[11],53%
same,%Inh,[12],0%
same,%Inh,[13],3%
same,%Inh,[14],0%
same,%Inh,[15],0%
same,%Inh,[16],0%
same,%Inh,[17],10%
same,%Inh,[18],29%
same,%Inh,[19],0%
same,%Inh,[20],80%
CN1CCN(CCNc2nc3cc(Oc4ccc(NC(=O)Nc5cc(C(F)(F)F)ccc5F)cc4)ccc3[nH]2)CC1.Cl.Cl [GW768504],%Inh,[1],10%
same,%Inh,[2],0%
same,%Inh,[3],96.9%
same,%Inh,[4],99.2%
same,%Inh,[5],0%
same,%Inh,[6],10%
same,%Inh,[7],0%
same,%Inh,[8],0%
same,%Inh,[9],17%
same,%Inh,[10],0%
same,%Inh,[11],15%
same,%Inh,[12],0%
same,%Inh,[13],0%
same,%Inh,[14],0%
same,%Inh,[15],0%
same,%Inh,[16],4%
same,%Inh,[17],0%
same,%Inh,[18],28%
same,%Inh,[19],0%
same,%Inh,[20],51%
O=C(Nc1cccc(C(F)(F)F)c1)c1cccc(Oc2ccc3nccn3n2)c1,%Inh,[1],6%
same,%Inh,[2],9%
same,%Inh,[3],97.1%
same,%Inh,[4],95.9%
same,%Inh,[5],0%
same,%Inh,[6],1%
same,%Inh,[7],13%
same,%Inh,[8],0%
same,%Inh,[9],0%
same,%Inh,[10],5%
same,%Inh,[11],14%
same,%Inh,[12],6%
same,%Inh,[13],13%
same,%Inh,[14],0%
same,%Inh,[15],7%
same,%Inh,[16],42%
same,%Inh,[17],11%
same,%Inh,[18],17%
same,%Inh,[19],11%
same,%Inh,[20],10%
COc1cc2nccc(Nc3ccc(Oc4ccccc4)cc3)c2cc1OC.Cl [GI261656],%Inh,[1],0%
same,%Inh,[2],1%
same,%Inh,[3],0%
same,%Inh,[4],22%
same,%Inh,[5],34%
same,%Inh,[6],6%
same,%Inh,[7],0%
same,%Inh,[8],0%
same,%Inh,[9],0%
same,%Inh,[10],0%
same,%Inh,[11],18%
same,%Inh,[12],9%
same,%Inh,[13],88%
same,%Inh,[14],0%
same,%Inh,[15],0%
same,%Inh,[16],5%
same,%Inh,[17],0%
same,%Inh,[18],0%
same,%Inh,[19],0%
same,%Inh,[20],0%
CS(=O)c1ccc(-c2coc3ccc(-c4n[nH]c(=O)o4)cc23)cc1 (stereo not shown),%Inh,[1],0%
same,%Inh,[2],0%
same,%Inh,[3],0%
same,%Inh,[4],15%
same,%Inh,[5],0%
same,%Inh,[6],0%
same,%Inh,[7],29%
same,%Inh,[8],61%
same,%Inh,[9],100%
same,%Inh,[10],66%
same,%Inh,[11],68%
same,%Inh,[12],10%
same,%Inh,[13],0%
same,%Inh,[14],3%
same,%Inh,[15],0%
same,%Inh,[16],0%
same,%Inh,[17],0%
same,%Inh,[18],0%
same,%Inh,[19],0%
same,%Inh,[20],0%

# — publication PMC5540273 (PLoS ONE, 2017)
